In the supplement of paper PMC6555819:

Columns and labels:
Assay in all cases: PBM binding z-score (relative to random genomic background probes); higher = stronger binding; sequences stand for … in GC…GCGATTGACAGCGTAGAATGAAGG
[1] = tested on: RARb homodimer (NR concentration 270 nM)
In short: (§1)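 Custom Agilent 4×180K protein-binding microarrays carried double-stranded probes. Their 34-nt variable regions held direct-repeat seeds, single-nucleotide variants, half-site ablations and random human genomic background sequences. Arrays were incubated 1 h with ligand-free nuclear receptor dimers in PBS pH 7.4, 2% milk, 0.02% Triton X-100, 1 mM DTT, 0.2 mg/mL BSA and 0.4 mg/ml salmon testes DNA. Antibodies against each partner (one per run) detected binding, and scanned fluorescence was regression-normalized. Binding z-scores use random background probes as reference.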

[2] = tested on: RARg:RXRa (NR concentration 270 nM, RXRa partner concentration 90 nM)
In short: as §1

[3] = tested on: RARg homodimer (NR concentration 270 nM)
In short: as §1

[4] = tested on: RXRa DBDmut IVT, anti-RXR (DBD mutation: RXRa K156A/R161A, NR concentration 90 nM)
In short: as §1

[5] = tested on: RXRa homodimer (NR concentration 180 nM)
In short: as §1

[6] = tested on: THRa:RXRa (NR concentration 90 nM, RXRa partner concentration 90 nM)
In short: as §1

[7] = tested on: THRa homodimer (NR concentration 90 nM)
In short: as §1

[8] = tested on: VDR homodimer (NR concentration 270 nM)
In short: as §1

Sequence	PBM binding z-score [1]	PBM binding z-score [2]	PBM binding z-score [3]	PBM binding z-score [4]	PBM binding z-score [5]	PBM binding z-score [6]	PBM binding z-score [7]	PBM binding z-score [8]
CGAACTAGGTCACGAAAGGTCAAAGTCGAATGAC	6.05	7.91	8.67	2.37	8.55	5.01	2.52	3.39
AGATGTAGGTTATCGGGTCATTCAGTTTGCGCAT	3.17	3.19	2.6	1.75	3.47	3.46	2.87	3.92
TAGAGTAGGTTAGGGGCATTCAGAATGGCGTCGA	1.72	1.16	0.918	0.0146	1.08	1.36	0.85	1.66
ATCTCTAGATAAAAGTTCAGTGAATCCCGAGGAT	2.21	1.29	1.8	0.614	0.778	0.538	-0.209	1.35
CCTATGAGTTGACCATAAGGGCAACCGAAGCTCG	1.98	2.18	1.09	0.755	0.985	2.49	1.04	0.847
CCTACTGGGCCAAGAAAGGTCATTGATTCAGTGA	4.44	3.99	3.46	0.261	4.4	3.43	0.419	2.23
GATACAGGGTCAAGGCCAGAGCACGCGTATTGAT	3.82	5.4	4.9	2.27	5.45	3.6	1.34	1.92
TCGAGTAGGTTACCAATGTGGCATTCAGCTTTCT	-0.0137	0.035	0.256	0.471	0.375	0.00485	-0.499	-0.622
CGGCCTAGGTCAGGGCCAGTATAGGAGGAACGTT	2.4	2.84	3.41	-0.731	1.5	1.8	0.0895	-0.395
TCTATTAGTTTAAGGGCAACCGACGAGTCCGTTT	2.12	0.831	1.17	1.94	0.958	2.69	2.56	2.78
CCTAGTTGGTCAGGAGGTCACACTCCGGATATGA	4.21	4.74	4.43	1.03	5.04	3.4	2.46	2.5
TCATATAAGTAAATGCTAGGTGAAAGTCCGATCT	0.289	0.478	0.348	2	0.855	0.92	0.526	0.559
CCTACTGGGCCATTCAGAAGTCATTGATCATATG	-0.105	0.0962	0.226	-0.00725	-0.479	-0.404	-0.643	-0.285
TCTTGAAGATCAAAGGTTAAGAAAGCCGAAGCCT	1.32	2.04	0.685	0.731	3.74	1.37	-0.659	-0.364
TCTTGTAGATCAGCAAGTTAAGAAAGCTGGCCAA	-0.5	-0.41	-0.827	0.54	-0.136	-0.47	-1.04	-0.456
GCTAGTTGGTCGGTAAAAGGTCACACACCGGTCG	4.97	5.3	4.72	0.311	5.42	3.47	1.92	1.59
TCTGCTAGGTGAGTTGGTCAGCTAACGAGCTGCC	-0.359	-0.346	-0.369	-0.485	-0.331	-0.346	-0.955	-0.985
GCTGCTACGTCAGGTTGGTCAGCTAACGGGTACG	-0.00672	-0.503	-0.278	-0.049	-0.469	-0.38	-0.55	-0.226
CGAACGAGGGCATGAGTTGATAGGAAATGCCGAT	0.511	1.1	1.71	2.4	0.923	1.07	-0.419	1.41

Sequence	PBM binding z-score [1]	PBM binding z-score [2]	PBM binding z-score [3]	PBM binding z-score [4]	PBM binding z-score [5]	PBM binding z-score [6]	PBM binding z-score [7]	PBM binding z-score [8]
TCTGCTAGGTCAGTGGGTCAGCTAACGAGCTGCC	3.84	3.92	4.5	0.404	2.23	1.94	0.337	-0.31
CCTACTGGGCCATCCAGAGGTCATTGATCATATG	4.32	4.63	3.39	0.256	3.69	3.29	1.41	3.33
ATATGTAGGTTAAGGGTCATTGAGGTTGGTTCGC	4.17	4.87	3.36	1.89	6.28	3.55	2.06	4.8
TCTTGTACATCAAAGGTTAAGAAAGCCGAAGCCT	1.84	1.84	1.06	1.09	2.7	1.48	-0.039	0.246
GCTCAGAGGACAAGGTCAGAGCTTTGTCCGTAGA	3.68	3.51	4.41	1.18	2.64	3.08	1.34	0.78
CCTGACGGGTCAAGGTTATAGCACGGGTGGTACG	3.21	4.37	4.65	0.202	4.64	2.63	0.682	1.34
ATCGAGAGGTCGTGAGGTGAGTATACAGAAAGGC	2.4	3.66	3.28	1.43	4.24	3.36	1.63	1.87
GCTAGTTGGTCAGTAAAAGGTCACAAACCGGTCG	4.94	4.99	4.28	0.203	4.8	3.32	1.15	1.71
CCTTACGGGTCACTGACAGGTTATAGAATTTGGA	3.22	5.81	4.95	1.92	5.1	3.02	0.45	0.936
CCTACTGGGCCCCGAAAGGTCATTGATTCAGTGA	4.21	4.35	3.23	-0.457	4.99	3.04	1.03	1.81
GGAACGTGGGCAAGTTGATAGCAGAGTTTGATGG	-0.282	-0.487	-0.279	0.175	-0.184	-0.685	-0.691	0.343
CGAACTAGGTCAGAACAGCACAGTGAAGGATGAT	1.96	2.44	3.04	0.779	1.28	1.16	0.326	0.463
CCTACTGGGCCAAACGTCATTGATTCCAATGCTC	-0.184	-0.00983	-0.146	0.278	0.000676	-0.343	-0.264	-0.254
TGAATGAGGTTAAAGATCAGAGAACGTGGCGTCG	0.55	2.23	1.36	1.15	3.86	2.28	0.132	0.373
CATACAGGGTCAGCTAGGCCAGAGTCGGGACGGC	3.18	4.42	4.67	2.13	4.21	3.08	0.802	1.31
CGAACGAGGGAATGAGTTGATAGCAAATGCCGAT	-0.933	-0.383	0.11	-0.064	-0.465	-0.489	-0.692	0.188
ACTAGCAGGACAAGGGTCACTCAAGATTAGTCCG	3.75	4.12	3.61	0.928	3.68	3.04	0.529	2.01
CTCGAAAGGTCGTGCTCAGGTGCGTATACCAAAC	2.4	4.1	3.38	2.27	4.39	2.69	0.271	1.45
AGTCAAAGTTCACTAGCTAACGTAAGATTCAGCT	3.22	4.66	5.41	4.14	3.53	1.4	-0.145	3.78

Sequence	PBM binding z-score [1]	PBM binding z-score [2]	PBM binding z-score [3]	PBM binding z-score [4]	PBM binding z-score [5]	PBM binding z-score [6]	PBM binding z-score [7]	PBM binding z-score [8]
ATCTCTAGGTAAAAGCTCAGTGAATCCCGAGGAT	-0.335	-0.0468	0.135	-0.625	-0.149	0.0962	-0.296	-0.497
TCATATAGGTAATACTGGTGAAAGTCGGCATCTA	-0.0217	0.407	0.265	1.59	0.819	0.113	-0.05	0.596
ATATGTCGGTTACATCCGGGTCATTCAGGCTATG	2.58	2.37	1.71	0.511	2.45	3.31	2.52	3.41
GATACAGGGTAAAGGCCAGAGTACGCGTATTGAT	0.909	0.831	0.93	-0.389	0.877	0.316	-0.482	-0.0194
TCTGCTAGGTCAACGATAGTCAGCTAATCTGCTA	2.84	3.9	4.6	0.919	2.63	2.67	0.277	-0.234
CAAACTAGGTCAAGAGTTCAAAGTCCGCTTCCCG	4.97	7.16	6.48	3.87	5.58	3.33	1.28	7.25
CGTCCAAGGTGAAAGGTCAGTGAAGAGATGACGG	4.53	6.03	5.76	0.481	7.85	3.97	1.23	1.08
CCTACTGGGTCAAAAAGGTCATTGATGCCGATAA	5.05	6.12	5.84	1.56	6.62	3.76	1.1	4.79
ATACCAAGGTGATCGTGAGATCGTTGATACTAAC	0.108	0.309	0.133	0.00637	0.0742	0.704	0.421	0.0841
ACTATTACTTGAGACGAGGGCAACCGATAGGTTG	1.67	0.798	0.981	1.01	0.63	1.15	1.02	1.76
CATACAGGGTCAACTAGGCCAGAGTAGGGACGGC	3.62	5.7	5.42	2.74	6.54	3.74	1.5	2.36
CCGACTGGGGCAGGAAGGTTACCATACCATCCGG	1.15	0.592	0.687	-1.31	0.585	0.142	-0.486	-0.24
CCTACGGGGCCATTCAGAGGTCATTGATCATATG	4.27	6.22	3.77	2.13	4.07	3.72	1.77	4.91
CCTACTGGGCCATCAAGTCATTGATATCAACGTT	0.27	0.122	0.368	0.0115	-0.103	-0.116	-0.0575	-0.205
CAAACTAGGTCACGAAAGGTCAAAGTAGAATGAC	5.89	7.93	8.94	2.39	8.5	5.12	2.65	3.78
AGAATGAGGTTATTAAGTTCAGGGAATTGCGGTC	2.35	2.35	1.43	3.07	2.52	3.11	1.36	6.33
ACTTACGGGTCAACGAGTTTATAGCACGCGTATA	3.4	5.13	5.14	3.3	5.62	3	0.511	6.13
AGTCAAAGTTCACTAGGTAACGTAAGATTCAGCT	3.81	4.81	5.08	4.23	3.76	2.22	0.232	3.29
CCGACTGGGGCAAGGTTACCATGACGCACAGCCA	1.41	1.07	1.09	-0.669	1.13	1.21	0.0571	-0.0501
